Source: PubChem BioAssay AID1159580 (chemical genetic matrix, 2015)
Hit rate of the full screen: of about 5,500 compounds, about 2,000 (36%) were called active. Another 18% or so got no clear call; they are omitted. Rule as the data show it: active = normalized growth mostly below about 0.91 (no sharp cut-off); inconclusive = no clear call, values can overlap the other calls; inactive = mostly above about 0.92. The list shows a part of the results.

Assay: chemical genetic growth profiling, strain panel (AID 1159580);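 also: tested at 20 µM; growth read once vehicle control cultures reached saturation at 30 °C; 1 = growth at the plate median or of vehicle wells; lower values mean less growth of the strain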
Details: S. cerevisiae deletion strains, growth OD
[1] = locus YAL013W, strain DEP1, hits give low values
[2] = locus YBR229C, strain ROT2, hits give low values
[3] = locus YDL101C, strain DUN1, hits give low values
[4] = locus YDR150W, strain NUM1, hits give low values
[5] = locus YEL061C, strain CIN8, hits give low values
[6] = locus YGR078C, strain PAC10, hits give low values
[7] = locus YHR030C, strain SLT2, hits give low values
[8] = locus YHR087W, strain rtc3, hits give low values
[9] = locus YJL187C, strain SWE1, hits give low values
[10] = locus YJR043C, strain POL32, hits give low values
[11] = locus YJR075W, strain HOC1, hits give low values
[12] = locus YLR039C, strain RIC1, hits give low values
[13] = locus YLR058C, strain SHM2 (second series), hits give low values
[14] = locus YLR085C, strain ARP6, hits give low values
[15] = locus YLR262C, strain YPT6, hits give low values
[16] = locus YML094W, strain GIM5, hits give low values
[17] = locus YMR219W, strain ESC1, hits give low values
[18] = locus YMR263W, strain SAP30, hits give low values
[19] = locus YNL153C, strain GIM3, hits give low values
[20] = locus YNL298W, strain CLA4 (second series), hits give low values
[21] = locus YNL322C, strain KRE1, hits give low values
[22] = locus YNR030W, strain Alg12, hits give low values
[23] = locus YPL055C, strain LGE1, hits give low values
[24] = locus YPL241C, strain CIN2, hits give low values
[25] = locus YPR135W, strain CTF4, hits give low values
[26] = locus YAR019C, strain CDC15, hits give low values
[27] = locus YBL105C, strain PKC1, hits give low values
[28] = locus YBR135W, strain CKS1, hits give low values
[29] = locus YBR136W, strain MEC1, hits give low values
[30] = locus YBR160W, strain CDC28, hits give low values
[31] = locus YDL017W, strain CDC7, hits give low values
[32] = locus YDL028C, strain MPS1, hits give low values
[33] = locus YDL108W, strain KIN28, hits give low values
[34] = locus YDL132W, strain cdc53, hits give low values
[35] = locus YDL214C, strain PRR2, hits give low values
[36] = locus YDR052C, strain DBF4, hits give low values
[37] = locus YDR054C, strain cdc34, hits give low values
[38] = locus YDR226W, strain ADK1, hits give low values
[39] = locus YDR477W, strain SNF1, hits give low values
[40] = locus YER123W, strain YCK3, hits give low values
[41] = locus YER133W, strain GLC7, hits give low values
[42] = locus YFL009W, strain cdc4, hits give low values
[43] = locus YFL029C, strain CAK1, hits give low values
[44] = locus YFR003C, strain YPI1, hits give low values
[45] = locus YFR019W, strain FAB1, hits give low values
[46] = locus YFR028C, strain CDC14, hits give low values
[47] = locus YGR040W, strain KSS1, hits give low values
[48] = locus YGR052W, strain FMP48, hits give low values
[49] = locus YGR092W, strain DBF2, hits give low values
[50] = locus YHR079C, strain IRE1, hits give low values
[51] = locus YHR082C, strain KSP1, hits give low values
[52] = locus YHR205W, strain SCH9, hits give low values
[53] = locus YIL147C, strain SLN1, hits give low values
[54] = locus YJL095W, strain BCK1, hits give low values
[55] = locus YJL128C, strain PBS2, hits give low values
[56] = locus YJL157C, strain FAR1, hits give low values
[57] = locus YJR016C, strain ILV3, hits give low values
[58] = locus YJR066W, strain TOR1 (second series), hits give low values
[59] = locus YJR066W, strain TOR1, hits give low values
[60] = locus YKL048C, strain ELM1, hits give low values
[61] = locus YKL067W, strain YNK1, hits give low values
[62] = locus YKL101W, strain HSL1, hits give low values
[63] = locus YKL193C, strain SDS22, hits give low values
[64] = locus YKL203C, strain TOR2, hits give low values
[65] = locus YLR113W, strain HOG1, hits give low values
[66] = locus YLR133W, strain CKI1, hits give low values
[67] = locus YLR403W, strain SFP1, hits give low values
[68] = locus YML070W, strain DAK1, hits give low values
[69] = locus YMR001C, strain CDC5, hits give low values
[70] = locus YMR205C, strain PFK2 (second series), hits give low values
[71] = locus YMR277W, strain FCP1, hits give low values
[72] = locus YNL006W, strain LST8, hits give low values
[73] = locus YNL020C, strain ARK1, hits give low values
[74] = locus YNL161W, strain CBK1, hits give low values
[75] = locus YNL183C, strain NPR1, hits give low values
[76] = locus YNL207W, strain RIO2, hits give low values
[77] = locus YNL222W, strain SSU72, hits give low values
[78] = locus YNL307C, strain MCK1 (second series), hits give low values
[79] = locus YOL078W, strain AVO1, hits give low values
[80] = locus YOL136C, strain PFK27, hits give low values
[81] = locus YOR061W, strain CKA2, hits give low values
[82] = locus YOR119C, strain RIO1, hits give low values
[83] = locus YOR231W, strain MKK1, hits give low values
[84] = locus YOR329C, strain SCD5, hits give low values
[85] = locus YPL031C, strain PHO85, hits give low values
[86] = locus YPL153C, strain RAD53, hits give low values
[87] = locus YPL204W, strain HRR25, hits give low values
[88] = locus YPL209C, strain IPL1, hits give low values
[89] = locus YPL256C, strain CLN2, hits give low values
[90] = locus YPR025C, strain CCL1, hits give low values
[91] = locus YPR106W, strain ISR1, hits give low values
[92] = locus YPR111W, strain DBF20, hits give low values
[93] = strain NNK1, hits give low values
[94] = strain TSCII, hits give low values

Measured: normalized growth

N#C/C(=C\c1cccn1-c1ccc(OC(F)(F)F)cc1)S(=O)(=O)c1ccccc1
active: [14] 1.23 [resistant] | [25] 1.38 [resistant]
inactive: [1] 1.05 | [2] 1 | [3] 0.982 | [4] 1.03 | [5] 1.02 | [6] 1.02 | [7] 1.04 | [8] 1.02 | [9] 1.01 | [10] 0.986 | [11] 0.988 | [12] 1 | [13] 0.995 | [15] 0.976 | [16] 1.07 | [17] 1.01 | [18] 1 | [19] 1.03 | [20] 1.03 | [21] 1 | [22] 1.05 | [23] 1.14 | [24] 1.09

CC1(C)OC(=O)C(=Cc2cccn2-c2ccc(OC(F)(F)F)cc2)C(=O)O1
inactive: [26] 0.966 | [27] 0.995 | [28] 0.996 | [29] 0.987 | [30] 0.985 | [31] 0.999 | [32] 0.972 | [3] 0.979 | [33] 0.989 | [34] 0.99 | [35] 0.899 | [36] 0.989 | [37] 0.972 | [38] 0.963 | [39] 0.898 | [40] 0.884 | [41] 0.944 | [42] 0.96 | [43] 0.967 | [44] 0.993 | [45] 0.942 | [46] 0.964 | [47] 0.91 | [48] 0.921 | [49] 0.881 | [50] 0.875 | [51] 0.861 | [52] 0.801 | [53] 0.976 | [54] 0.832 | [55] 0.918 | [56] 0.948 | [57] 0.979 | [58] 0.987 | [59] 0.829 | [60] 0.931 | [61] 0.915 | [62] 0.89 | [63] 0.973 | [64] 0.989 | [66] 0.923 | [67] 0.92 | [68] 0.909 | [69] 0.97 | [70] 0.93 | [71] 0.954 | [72] 0.975 | [73] 0.922 | [74] 0.982 | [75] 0.894 | [76] 0.986 | [77] 0.98 | [78] 0.887 | [79] 0.973 | [80] 0.908 | [81] 0.916 | [82] 0.936 | [83] 0.827 | [84] 0.986 | [85] 0.914 | [86] 0.916 | [87] 0.923 | [88] 0.991 | [90] 1 | [91] 0.967 | [92] 0.939 | [93] 0.976 | [94] 0.968
active: [7] 0.673 | [65] 0.768 | [89] 0.782

CC1(C)OC(=O)C(=Cc2cccn2-c2ccc(C(F)(F)F)cc2)C(=O)O1
inactive: [26] 1.01 | [27] 1.03 | [28] 1.04 | [29] 1.03 | [30] 1.02 | [31] 1.04 | [32] 1.01 | [3] 1 | [33] 1.02 | [34] 1.03 | [35] 0.913 | [36] 1.01 | [37] 1.02 | [38] 1.03 | [39] 0.908 | [40] 0.896 | [41] 0.963 | [42] 1.02 | [43] 0.998 | [44] 1.03 | [45] 0.941 | [46] 0.999 | [47] 0.921 | [48] 0.954 | [49] 0.921 | [50] 0.86 | [51] 0.901 | [52] 0.775 | [53] 1.02 | [54] 0.844 | [55] 0.931 | [56] 0.946 | [57] 1.01 | [58] 0.958 | [59] 0.844 | [60] 0.88 | [61] 0.912 | [62] 0.885 | [63] 1.02 | [64] 1.01 | [66] 0.916 | [67] 0.898 | [68] 0.912 | [69] 1 | [70] 0.93 | [71] 1 | [72] 1 | [73] 0.914 | [74] 1.03 | [75] 0.917 | [76] 1.03 | [77] 1.02 | [78] 0.859 | [79] 1.01 | [80] 0.884 | [81] 0.818 | [82] 0.944 | [83] 0.83 | [84] 1.03 | [85] 0.917 | [86] 0.901 | [87] 0.905 | [88] 1.03 | [90] 1.03 | [91] 0.99 | [92] 0.964 | [93] 0.988 | [94] 0.991
active: [7] 0.686 | [65] 0.711 | [89] 0.777

N#C/C(=C\c1ccc(Oc2ccccc2)nc1)S(=O)(=O)c1ccccc1
inactive: [1] 0.996 | [2] 1 | locus YCL061C, strain MRC1, hits give low values 0.976 | [3] 1 | [4] 0.984 | [5] 1.01 | [6] 1 | [7] 0.978 | [8] 1 | [9] 0.993 | [10] 0.981 | [11] 0.99 | locus YKL190W, strain CNB1, hits give low values 1 | [12] 0.95 | [13] 1.01 | [14] 0.998 | [15] 1.02 | [16] 1.02 | [17] 1 | [18] 0.956 | locus YMR307W, strain GAS1, hits give low values 0.884 | [19] 0.993 | [20] 0.939 | [21] 1 | [22] 0.997 | locus YOL006C, strain TOP1, hits give low values 0.922 | [23] 0.988 | [24] 0.996 | [25] 0.955
